Experimental data published in PubChem BioAssay (NCATS).
Records with an inconclusive call do not appear. Entries that show only a call come without a potency. The source made the active and inactive calls. The call rests on the fitted dose curve; in most records, active means well fitted cell-killing curve with a large enough effect; inconclusive means small, poorly fitted or top-dose-only effect; inactive means flat fitted curve, though single readings scatter.

assay: qHTS of pediatric cancer cell lines to identify multiple opportunities for drug repurposing: Primary screen for Rh18 cells (AID 1347102); conditions: Rh18 rhabdomyosarcoma viability, CellTiter-Glo luminescence, 48 h; series mostly up to 46 µM; further: nearly all actives have a fitted effect of over 65% in size
Description: Drug repurposing or repositioning has been offered as a strategy for drug development in oncology programs. This approach has special potential for childhood cancers and other rare or orphan diseases, where the expected return on new drug development has been a disincentive to pharmaceuticals.
In this project we exploit the poly-pharmacology of drugs to discover new indications via phenotypic screening of a panel of 19 well-characterized cell lines derived from solid tumors seen in children and adolescents. The goal is to identify approved drugs with previously unrecognized anticancer properties that has the potential to reveal new mechanisms and biological processes involved in carcinogenesis or drug resistance. We employed a titration-based paradigm (quantitative high-throughput screening or qHTS), where all compounds were tested at multiple concentrations for their effect on cell viability. Concentration-response curves (CRCs) were derived directly from the primary screen, and both potency and efficacy values were used to identify compounds with robust bioactivity profiles. We screened the NIH Chemical Genomics Center (NCGC) Pharmaceutical Collection (NPC) and Mechanism Interrogation Plate (MIPE) small molecule collections of approved and investigational compounds against these cell lines; and measured metabolically active cells after 48 hours of compound treatment as a proxy for cell viability.
Assay Submitter: Nathalia J. Martinez, National Center for Advancing Translational Sciences, National Institutes of Health, Rockville, MD, USA; email: natalia.martinez@nih.gov
[1] Shen, M et al. Quantitative high-throughput phenotypic screening of pediatric cancer cell lines identifies multiple opportunities for drug repurposing. Oncotarget 2017 Dec 19;9(4):4758-4772. PMID 29435139.
The cells were obtained from University of North Carolina (UNC), Pediatric Preclinical Testing Program (PPT), and Coriell Institute (CI).
qHTS cell viability assay:
Cells were assayed in growth media at a density of 500-1,000 cells/well. Five microliters of cells were dispensed into 1,536-well, white, solid-bottom, TC-treated plates (Greiner Bio One) using a multidrop dispenser and incubated at 37 degrees C, 5% CO2, under a humidified atmosphere for 5 hours. Twenty-three nanoliters of compounds and controls (neutral control DMSO or positive control bortezomib at final concentration of 2.3 µM) were subsequently transferred by Kalypsys pintool. For primary screens, the MIPE collection was tested at 11-point dilutions (final concentrations range from 0.78 nM to 46 µM) and the NPC collection at 8-point dilutions (final concentrations range from 0.59 nM to 46 µM). Compounds tested in follow-up screens were assayed at 11-point dilutions. Cells were incubated for 48 hours, followed by addition of 3 µL of CellTiter-Glo (Promega). After a 15 min incubation at room temperature, samples were analyzed for luminescence intensity using a ViewLux High-throughput CCD imager equipped with clear filters.
Potency means the concentration at half of the fitted maximal effect.

SMILES	Potency
CCNC(=O)/C=C/c1cccc(Br)c1	inactive
COc1ccc(S(=O)(=O)N2c3ccc(Cl)cc3[C@@](O)(c3ccccc3Cl)[C@H]2C(=O)N2CCC[C@@H]2C(N)=O)cc1OC	inactive
CCOC(=O)c1c(N)sc2c1CCN(Cc1ccccc1)C2	inactive
CN(Cc1ccc(C(C)(C)C)cc1)Cc1cccc2ccccc12	inactive
CC(=O)O[C@]1(C(C)=O)CC[C@H]2[C@@H]3C=C(C)C4=CC(=O)CC[C@]4(C)[C@H]3CC[C@@]21C	inactive
C#C[C@]1(O)CC[C@H]2[C@@H]3[C@H](C)CC4=C(CCC(=O)C4)[C@H]3CC[C@@]21C	inactive
CN(C)C(=O)Nc1ccc(Cl)c(Cl)c1	inactive
CC(=O)OCC1=C(C(=O)O)N2C(=O)[C@@H](NC(=O)CSc3ccncc3)[C@H]2SC1	inactive
N#C/C(=C1\SCC(c2ccccc2Cl)S1)n1ccnc1 (stereo not given)	inactive
CC(O)Cn1cnc2c1c(=O)n(C)c(=O)n2C (stereo not given)	inactive
CCCCCCCCCCCCCC(=O)OC(C)C	inactive
C[N+]1(CC2COC(c3ccccc3)(C3CCCCC3)O2)CCCCC1 (stereo not given)	inactive
CC(=O)N[C@@H](CCC(=O)O)C(=O)O	inactive
CCC(Cc1c(I)cc(I)c(N)c1I)C(=O)O (stereo not given)	inactive
O=C1c2cccc3c2[C@H](CCC3)CN1[C@@H]1CN2CCC1CC2	inactive
OCc1ccccn1	inactive
CC(=O)NO	inactive
C[C@@H](O)[C@H]1C(=O)N2C(C(=O)O)=C(S[C@@H]3CN[C@H](CNS(N)(=O)=O)C3)[C@H](C)[C@H]12	inactive
Nc1ccc(S(=O)(=O)NCc2ccccc2)cc1	inactive
Cl/C(=C\n1cncn1)c1ccc(Cl)cc1Cl	inactive

SMILES	Potency
Cc1c[nH]c2ccccc12	inactive
N/C(=N\N=C\c1ccc(Cl)cc1)N/N=C/c1ccc(Cl)cc1	inactive
CCCCCCCCCCCCCCC[C@H](O)[C@@H](N)CO	inactive
CCN(CC)CCOC(=O)C(Cc1cccc2ccccc12)CC1CCCO1 (stereo not given)	inactive
CC(C)n1c(/C=C/[C@@H](O)C[C@@H](O)CC(=O)O)c(-c2ccc(F)cc2)c2ccccc21	7.5 µM (active)
COc1ccc(C(=O)c2ccccc2O)c(O)c1	inactive
CCN(CC)CCOC(=O)C1(c2ccccc2)CCCC1	inactive
CC(=O)Oc1ccc(C)cc1	inactive
C[C@@H](O)[C@H]1C(=O)N2C(C(=O)O)=C([C@H]3CCCO3)S[C@H]12	inactive
OCCOCCN1CCN(C2=Nc3ccccc3Sc3ccccc32)CC1	inactive
CC(C)Cn1cnc2c1c(=O)n(C)c(=O)n2C	inactive
O=C(O)CCNC(=O)c1ccccc1	inactive
N#CCC(=O)NN	inactive
CCCCCCCCCCCCCC[N+](C)(C)Cc1ccccc1	5.96 µM (active)
C=CCN1CCc2nc(N)sc2CC1	inactive
CCN1/C(=C/C=C/c2sc3ccccc3[n+]2CC)Sc2ccccc21	1.03 µM (active)
CC(C)(Cc1c[nH]c2ccccc12)NCC(O)COc1ccccc1C#N (stereo not given)	inactive
CCCCCCCCOc1ccc(C(=O)c2ccccc2)c(O)c1	inactive
CC1CCc2c(N3CCC(O)CC3)c(F)cc3c(=O)c(C(=O)O)cn1c23 (stereo not given)	inactive
C=C[C@H]1CN2CC[C@H]1C[C@@H]2[C@@H](O)c1ccnc2ccc(OC)cc12	inactive
